# Experimental data taken from PubChem BioAssay AID651642 (Sanford-Burnham Center for Chemical Genomics, 2012).
# The source made the active and inactive calls.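 The calls were made as follows: active = average half-effect concentration of 10 µM or less in every one of the four cell panels; inactive = the rest.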
# System: HL-1
# Experiment: cardiomyocyte survival under oxidative or metabolic stress – cell-based, panel, H9c2 and HL-1, H2O2, 2-deoxyglucose, ATP luminescence, SAR follow-up (AID 651642);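 also: plate controls were H2O2 plus DMSO for no effect and cells kept without H2O2 for full effect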
# Settings: H9c2/HL-1 cardiomyocyte H2O2 oxidative damage, mean of runs; activity: with H2O2, at 0.154 µM; outcome: with H2O2
row,Structure (SMILES),activity
1,COc1cc(-c2cc(C(=O)NCC(=O)Nc3cccc(C(C)=O)c3)c3cc(Br)ccc3n2)cc(OC)c1OC,-0.566% (active)
2,COc1cc(-c2cc(C(=O)NCC(=O)Nc3cccc(C(C)=O)c3)c3cccc(Cl)c3n2)cc(OC)c1OC,8.31% (inactive)
3,CCOC(=O)c1cccc(NC(=O)c2cc(-c3cc(OC)c(OC)c(OC)c3)nc3ccc(Br)cc23)c1,0.456% (inactive)
4,COc1ccc2c(c1OC)C(=O)N1c3ccccc3C(=O)N(Cc3ccncc3)C21 (configuration not stated),0.0397% (inactive)
5,COc1ccc2c(c1OC)C(=O)N1c3ccccc3C(=O)N(Cc3ccc(F)cc3)C21 (configuration not stated),-2.95% (inactive)
6,COc1cc(-c2cc(C(=O)NCC(=O)Nc3ccc(C(C)=O)cc3)c3cc(F)ccc3n2)cc(OC)c1OC,1.92% (active)
7,COC(=O)CNC(=O)c1cc(-c2cc(OC)c(OC)c(OC)c2)nc2ccccc12,-2.8% (inactive)
8,COc1cc(-c2cc(C(=O)Nc3cccc(C#N)c3)c3ccccc3n2)cc(OC)c1OC,0.75% (inactive)
9,CCOC(=O)c1cccc(NC(=O)CNC(=O)c2cc(-c3cc(OC)c(OC)c(OC)c3)nc3ccc(F)cc23)c1,2.27% (active)
10,COc1cc(-c2cc(C(=O)NCC(=O)O)c3ccccc3n2)cc(OC)c1OC,-0.263% (inactive)
11,CCOC(=O)c1ccccc1NC(=O)c1cc(-c2cc(OC)c(OC)c(OC)c2)nc2ccccc12,-1.41% (inactive)
12,COc1cc(-c2cc(C(=O)Nc3cccc(C(=O)Nc4ccccc4)c3)c3ccccc3n2)cc(OC)c1OC,-3.29% (inactive)
13,COc1cc(-c2cc(C(=O)Nc3cccc(C(=O)NCc4ccccc4)c3)c3ccccc3n2)cc(OC)c1OC,1.48% (active)
14,COc1cc(-c2cc(C(=O)Nc3cccc(C(C)=O)c3)c3cc(Br)ccc3n2)cc(OC)c1OC,1.55% (inactive)
15,COc1cc(-c2cc(C(=O)Nc3cccc(C(=O)NC4CC4)c3)c3ccccc3n2)cc(OC)c1OC,-0.15% (active)
16,COC(=O)CNC(=O)c1cccc(NC(=O)c2cc(-c3cc(OC)c(OC)c(OC)c3)nc3ccccc23)c1,-1.7% (active)

row,Structure (SMILES),activity
1,COc1cc(-c2cc(C(=O)Nc3cccc(-c4nn[nH]n4)c3)c3ccccc3n2)cc(OC)c1OC,-2.86% (inactive)
2,COc1cc(-c2cc(C(=O)NCC(=O)Nc3ccc(C(C)=O)cc3)c3ccccc3n2)cc(OC)c1OC,0.684% (inactive)
3,CCOC(=O)c1cccc(NC(=O)c2cc(-c3cc(OC)c(OC)c(OC)c3)nc3ccc(OC)cc23)c1,8.27% (inactive)
4,COc1cc(-c2cc(C(=O)Nc3cccc(C(C)=O)c3)c3cccc(Cl)c3n2)cc(OC)c1OC,-3.22% (inactive)
5,COc1cc(-c2cc(C(=O)Nc3cccc(C(=O)O)c3)c3ccccc3n2)cc(OC)c1OC,1.9% (inactive)
6,COc1cc(-c2cc(C(=O)Nc3cccc(C(C)=O)c3)c3ccccc3n2)cc(OC)c1OC,-1.02% (active)
7,CCOC(=O)c1cccc(NC(=O)c2cc(-c3cc(OC)c(OC)c(OC)c3)nc3ccc(F)cc23)c1,5.11% (active)
8,CCNC(=O)c1cccc(NC(=O)c2cc(-c3cc(OC)c(OC)c(OC)c3)nc3ccccc23)c1,-0.0361% (active)
9,CCOC(=O)c1ccc(NC(=O)c2cc(-c3cc(OC)c(OC)c(OC)c3)nc3ccccc23)cc1,0.646% (inactive)
10,COc1ccc(NC(=O)CNC(=O)c2cc(-c3cc(OC)c(OC)c(OC)c3)nc3ccccc23)cc1,3.9% (active)
11,COc1ccc2c(c1OC)C(=O)N1c3ccccc3C(=O)N(Cc3ccccc3Cl)C21 (configuration not stated),2.73% (inactive)
12,CCOC(=O)c1cccc(NC(=O)CNC(=O)c2cc(-c3cc(OC)c(OC)c(OC)c3)nc3ccccc23)c1,-0.899% (inactive)
13,COc1cc(-c2cc(C(=O)Nc3cccc(C(C)=O)c3)c3ccc(Cl)cc3n2)cc(OC)c1OC,-6.29% (active)
14,COc1cc(-c2cc(C(=O)NCC(=O)Nc3ccc(C(C)=O)cc3)c3cc(C)ccc3n2)cc(OC)c1OC,4.62% (active)
15,CCOC(=O)c1cccc(NC(=O)c2cc(-c3cc(OC)c(OC)c(OC)c3)nc3cc(Cl)ccc23)c1,1.44% (inactive)
16,COc1ccc2c(c1OC)C(=O)N1c3ccccc3C(=O)N(Cc3cccc(Br)c3)C21 (configuration not stated),0.759% (inactive)
